Source: PubChem BioAssay (National Center for Advancing Translational Sciences (NCATS))
LASV entry inh: Lassa virus entry inhibition; Lassa virus pseudotype entry inhibition, cell reporter; AID 540256; Potency, µM (top dose mostly 37.9 µM), without a hit: at the top dose activity change, negative = inhibition, actives largely listed as inhibitors; 1.2% of 300,000 active; calls by dose curve; tested in HEK293 cells; also: potency is read from the fitted curve at half-maximal effect; % is scaled to controls: 0 for no effect and ±100 for the full control effect; nearly all actives have a fitted effect of over 50% in size
HCMV inh: blocks human cytomegalovirus replication; HFF cells, HCMV-luciferase reporter, 72 h; stronger effect = lower value; 4.5% of 410,000 active; activity change, negative = inhibition, % at 57.5 µM; in the data active = activity change below about -60%; inconclusive = no clear call, values can overlap the other calls; inactive = above about -39%; also: % is scaled to controls: 0 for no effect and ±100 for the full control effect
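After 16 h attachment at 37C, HFF cells received test compound and HCMV-luciferase (1 PFU/cell); reporter luminescence read 72 h later, data normalized against buffer-only and known inhibitor Salinomycin.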
FMDV antiviral: foot and mouth disease virus antiviral activity | FMDV antiviral cell-based qHTS | Potency, µM (doses to about 57.9 µM), for inactives: at the highest dose activity change, negative = inhibition, hits mostly inhibitors | 1.2% of 410,000 active; calls by dose curve; tested in HEK293T cells; also: read-out not given here; potency is read from the fitted curve at half-maximal effect; % is scaled to controls: 0 for no effect and ±100 for the full control effect; nearly all actives have a fitted effect of over 45% in size
Marburg entry inh: blocks Marburg virus binding to or entry into cells; Marburg virus pseudotyped entry inhibition, cell reporter; Potency, µM (doses to about 37.8 µM), for inactives: at the highest dose activity change, negative = inhibition, hits mostly inhibitors; 1.8% of 300,000 active; calls by dose curve; tested in HEK293 cells; also: potency is read from the fitted curve at half-maximal effect; % is scaled to controls: 0 for no effect and ±100 for the full control effect
HeLa G2M arrest: HeLa G2/M cell cycle arrest induction. shares compounds with Marburg entry inh. HeLa cell cycle G2/M arrest, Hoechst DNA content imaging. Potency, µM, hits mostly inhibitors. 60% of 25 active. AID 2441
WI-38 cytotox: counter-screen for perinucleolar compartment inhibitors: WI-38 cytotoxicity; 120 tested, under 10 active; AID 2729; WI-38 normal lung fibroblasts, ATPLite luminescence ATP viability, 24 h; shares compounds with Marburg entry inh; Potency, µM (highest dose often 46.1 µM), for inactives: top-dose activity change, negative = cytotoxicity, usual class: inhibitors
PNC assembly inh: confirmation of perinucleolar compartment assembly inhibitors | Potency, µM (doses to about 46.1 µM), inactives show at the top dose activity, negative = PNC inhibition, most hits filed as inhibitors | AID 2730 | PC3M PTB-GFP, PNC prevalence imaging, 16 h | 50% of 120 active | shares compounds with Marburg entry inh
PC3M caspase: counter-screen for PNC inhibitors: PC3M caspase 3/7 activation; 120 tested, under 10 active; AID 2731; PC3M-GFP caspase 3/7 activation, luminescence, 24 h; shares compounds with Marburg entry inh; activity change, positive = activation, % at 46.1 µM
Numbers without * were called inactive; ! = not active in a repeat; [ ] = remark or other dose. Most compounds without a hit are left out; they make up all but 6.2% or so of the library. Unless noted, calls follow the shape of the dose curve; as a rule, active = well fitted curve in the direction sought with a large enough effect; inconclusive = small, poorly fitted or top-dose-only effect, or another doubt; inactive = no such curve, though single readings can be large; an effect the other way counts as inactive or inconclusive.

Screening CN(C)c1ccc(CNC(=O)CCC(=O)N2Cc3ccccc3Oc3ncccc32)cc1 returned LASV entry inh -15%[46.1 µM], HCMV inh 2 and FMDV antiviral -10%.
For CC12CCC(C(=O)NC(c3ccccc3)c3ccccc3)(OC1=O)C2(C)C (stereo unspecified) the results were LASV entry inh inconclusive, HCMV inh 61, FMDV antiviral inconclusive, Marburg entry inh 1%, WI-38 cytotox -10%, PNC assembly inh 15% and PC3M caspase -1.
Screening Cc1cccc(S(=O)(=O)N2[C@@H]3c4cccc(=O)n4C[C@H]2[C@H](CO)[C@H]3C(=O)N(C)C)c1 returned HCMV inh 15.
`COC(=O)c1c(-c2ccccc2)csc1NC(=O)c1c(-c2ccccc2)noc1C` gave LASV entry inh 0.89µM*, HCMV inh -79*, FMDV antiviral inconclusive, Marburg entry inh 1µM*, WI-38 cytotox 13%, PNC assembly inh 4µM* and PC3M caspase 1.
Cc1nc2n(c(=O)c1CCN1CCC(c3noc4cc(F)ccc34)CC1)CCCC2O (stereo unspecified) was read as LASV entry inh 0%, HCMV inh -16 and Marburg entry inh -18%.
Screening Cc1cccc(-n2c(SCC(=O)Nc3ncc(Cl)cc3Cl)nc3ccccc32)c1 returned LASV entry inh 0.82µM*, HCMV inh -99*, FMDV antiviral 0%, Marburg entry inh 1.2µM*, WI-38 cytotox -15%, PNC assembly inh 5µM* and PC3M caspase -4.
Screening Cc1nc2c(OCCOc3ccc(F)cc3)cccn2c1N(C)C(=O)CCC1CCCC1 returned HCMV inh 7 and FMDV antiviral inconclusive.
COc1cccc(CNc2cccc3cccnc23)c1O was read as LASV entry inh -19%, HCMV inh 27, FMDV antiviral 20%, Marburg entry inh 17%, WI-38 cytotox -9%, PNC assembly inh 7% and PC3M caspase 1.
Screening CC(C)CON=C1C[C@@H](O)[C@@H](O)[C@@H]2[C@H]3C(=O)N(Cc4ccc5c(c4)OCO5)C(=O)[C@@H]3CC[C@@H]12 returned Marburg entry inh -30%[14.2 µM].
For CSc1nnc2c3ccccc3n(CCc3ccccc3)c2n1 the results were LASV entry inh 1µM*, HCMV inh -98*, FMDV antiviral inconclusive, Marburg entry inh 0.58µM*, WI-38 cytotox -4%, PNC assembly inh 5µM* and PC3M caspase -1.
O=C(Nc1ccccc1)N1CCC2(CC1)CCN(C(=O)c1csnn1)CC2 was read as FMDV antiviral -2%.
COC(=O)c1cc2occc2n1Cc1nc(-c2ccccc2)oc1C was read as HCMV inh -1, FMDV antiviral -11% and Marburg entry inh inconclusive.
C[C@]12Cc3cn4c(nc3C=C1CCC1C2CC[C@@]2(C)[C@H]1CC[C@@]2(O)C#N)nc1ccccc14 (stereo partly specified) was read as LASV entry inh 5.2µM*, Marburg entry inh 10µM* and HeLa G2M arrest inconclusive.
COc1ccc(-c2noc(CC(=O)N(C)c3cc(Cl)c(OC)cc3OC)n2)cc1 was read as LASV entry inh -2%[46.1 µM], HCMV inh -9 and FMDV antiviral 0%.
`C[C@@H]1CN(Cc2ccc3c(c2)CN(C(=O)c2ccc(Oc4ccccc4)o2)CCO3)C[C@H](C)O1` gave FMDV antiviral -16%.
O=C(CN1CCN(c2ccc(Cl)cc2)CC1)NCc1ccccc1 was read as LASV entry inh 6.3µM*, HCMV inh -12, FMDV antiviral -20% and Marburg entry inh inconclusive.
COc1ccccc1N1CCN(C(=O)CCS(=O)(=O)c2cc(Br)cc3c2N(C(=O)C2CC2)CC3)CC1 was read as LASV entry inh -8%[46.1 µM], HCMV inh -14, FMDV antiviral -30% and Marburg entry inh inconclusive.
Screening Nc1nc(N)c2nc(-c3ccccc3)c(N)nc2n1 returned LASV entry inh inconclusive, HCMV inh inconclusive, FMDV antiviral -21%, Marburg entry inh 2.8µM*! and HeLa G2M arrest 10*.
Cc1ccc(C(C)C)c(OCc2ccc(C(=O)N/N=C/c3ccc(O)cc3O)cc2)c1 was read as LASV entry inh inconclusive, HCMV inh -97*, FMDV antiviral 0%, Marburg entry inh 6.3µM*, WI-38 cytotox -7%, PNC assembly inh inconclusive and PC3M caspase -2.
For CC(C)c1ccc(S(=O)(=O)/N=C2/C=C(Sc3ncn[nH]3)C(=O)c3ccccc32)cc1 the results were LASV entry inh inconclusive, FMDV antiviral 22µM*, Marburg entry inh inconclusive, WI-38 cytotox -4%, PNC assembly inh inconclusive and PC3M caspase -4.
`CC(=O)c1sc(-c2ccc(Cl)cc2)nc1C` gave LASV entry inh inconclusive, HCMV inh -19, FMDV antiviral 48% and Marburg entry inh inconclusive.
`C=Cc1ccc(Cn2c(C)c(C(=O)NCc3cccc(C)c3)sc2=O)cc1` gave HCMV inh -65* and FMDV antiviral -5%.
Screening COCCNc1nc(C)cc(-c2cc(-c3ccc(Cl)cc3)on2)n1 returned HCMV inh -7 and FMDV antiviral -2%.
CCOC(=O)c1ccc(-c2c(-c3ccccc3OC)oc3ccccc23)cc1F was read as HCMV inh -1 and FMDV antiviral 3%.
Cc1ccccc1Nc1sc(C(=O)c2ccccc2)c(N)c1C(=O)NCc1ccc(Cl)cc1 was read as LASV entry inh -21%[46.1 µM], HCMV inh inconclusive and FMDV antiviral inconclusive.
For COC(=O)c1ccc(N2CCC(c3cc(-c4ccc(OC)cc4)n[nH]3)CC2)c([N+](=O)[O-])c1 the results were LASV entry inh inconclusive, HCMV inh -33, FMDV antiviral inconclusive and Marburg entry inh inconclusive.
CN1CCc2c(sc(NC(=O)CSc3ccccc3)c2-c2nc3ccccc3s2)C1 was read as LASV entry inh 9%[46.1 µM], HCMV inh 29 and FMDV antiviral -14%.
N#Cc1ccc(CSc2nnc(-c3c[nH]c4ccccc34)n2-c2ccccc2)cc1 was read as LASV entry inh inconclusive, HCMV inh -64*, FMDV antiviral inconclusive and Marburg entry inh 2.5µM*.
